Assay results taken from PubChem BioAssay AID1626 (SRMLSC, 2009).
About 2,000 (0.91%) of roughly 220,000 compounds were called active. Roughly 2% stayed inconclusive and do not appear here. The list is a sample of the results. Results with a measured potency or affinity are listed apart. Unmarked numbers belong to inactive results. Cut-off read from the data, not from the text of the source: inconclusive = inhibition above about 80% without an active follow-up result; inactive = below that; test concentration not stated here.

assay: M. tuberculosis H37Rv growth inhibitors, H37Rv strain (AID 1626); details: hits give high values, concentration not given here;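 note: bacteria incubated seven days before Alamar blue readout; 0% = bacteria only wells and 100% = bacteria with antibiotic wells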

Q: Which inhibition does the source give for CCOc1ccc(-c2cnc(N)n2C)cc1 here?
A: The inhibition was 5.53%.

Q: With Cc1ccc(CSCCNC(=O)CN(c2cccc([N+](=O)[O-])c2)S(C)(=O)=O)cc1 as the compound, how does the inhibition read?
A: The inhibition was 0.16%.

Q: Which inhibition does the source give for Cc1noc(C)c1COC(=O)C1(c2cccc(F)c2)CCCC1 here?
A: Its inhibition is 5.81%.

Q: With CCOC(=O)CC(=O)CSc1ncnc2c1nnn2-c1ccc(OC)cc1 as the compound, how does the inhibition read?
A: Its inhibition is 0.52%.

Q: With COC(=O)c1cccc(COC(=O)c2cccnc2SC)c1 as the compound, how does the inhibition read?
A: Its inhibition is 5.06%.

Q: With Cc1nn(C)c2ncc(C(N)=O)c(Oc3ccc(Cl)cc3)c12 as the compound, how does the inhibition read?
A: Its inhibition is -11.3%.

Q: With Cc1nc(-c2ccc(Cl)cc2)sc1C1(C)CC(c2cccc([N+](=O)[O-])c2)=NO1 (configuration not stated) as the compound, how does the inhibition read?
A: The inhibition was -8.66%.

Q: With Cc1ccccc1CN(c1ccc(C(=O)NCc2cccnc2)cc1)S(C)(=O)=O as the compound, how does the inhibition read?
A: Its inhibition is -13.5%.

Q: For Cc1ccc(SCC(=O)Nc2ccc(S(=O)(=O)Nc3nccs3)cc2)cc1, which inhibition is on record?
A: The inhibition was 13.6%.

Q: For Fc1ccc(-n2cc(-c3ccccc3)c3c(NN4CCOCC4)ncnc32)cc1, which inhibition is on record?
A: The inhibition was -8.02%.

Q: Which inhibition does the source give for c1ccc(-c2cn(-c3ccccc3)c3ncnc(NCCCN4CCOCC4)c23)cc1 here?
A: The inhibition was 1.78%.

Q: With CCN=C(N/N=C/c1ccc([N+](=O)[O-])cc1)SC as the compound, how does the inhibition read?
A: Its inhibition is -6.2%.

Q: Which inhibition does the source give for O=C(CNc1ccccc1C(=O)O)c1ccccc1 here?
A: Its inhibition is -10.8%.

Q: Which inhibition does the source give for Cc1ccc(NC(=O)C/C(N)=N/O)cc1C here?
A: Its inhibition is 72.6%.

Q: For Cc1ccc(S(=O)(=O)N(C)Cc2ccc(C(=O)NN=C3C4CC5CC(C4)CC3C5)cc2)cc1, which inhibition is on record?
A: The inhibition was -4.86%.

Q: Which inhibition does the source give for Nc1nc(-c2cc3ccccc3o2)cs1 here?
A: The inhibition was 3.5%.

Q: With Nc1cc(N)cc(-c2nc3ccccc3o2)c1 as the compound, how does the inhibition read?
A: Its inhibition is 53%.

Q: Which inhibition does the source give for CNc1ccccc1C(C)(C)c1cc(-c2cccc(OC)c2)no1 here?
A: The inhibition was 3.34%.

Q: For Cn1/c(=N\NC(=O)C2CCCCC2)sc2ccccc21, which inhibition is on record?
A: The inhibition was 4.34%.

Q: For CCOC(=O)c1c(C)n(C)c2ccc(OCC(N)=O)cc12, which inhibition is on record?
A: Its inhibition is 0.2%.

Q: With CCOC(=O)c1c(C)n(C)c2ccc(OC(C)=O)cc12 as the compound, how does the inhibition read?
A: The inhibition was -1.73%.

Q: With Cc1nn(C)c(C(=O)N/N=C/c2ccccc2)c1[N+](=O)[O-] as the compound, how does the inhibition read?
A: The inhibition was -7.25%.

Q: For COc1ccc(-n2c(SC3CCOC3=O)nc3ccccc3c2=O)cc1Cl (configuration not stated), which inhibition is on record?
A: Its inhibition is 5.75%.

Q: For CN1CCN(c2ccc(NC(=O)COc3ccccc3Cl)cc2)CC1, which inhibition is on record?
A: The inhibition was 6.62%.

Q: Which inhibition does the source give for COc1cccc(C(C(=O)NC2CCCC2)N(Cc2ccccc2OC)C(=O)c2ccco2)c1 (configuration not stated) here?
A: Its inhibition is 2.53%.

Q: Which inhibition does the source give for COc1ccc(Nc2oc(COc3ccc(OC)cc3)nc2C#N)cc1 here?
A: The inhibition was -0.92%.

Q: For Cc1ccc2cccc(OC(=O)/C=C\c3ccccc3)c2n1, which inhibition is on record?
A: The inhibition was -1.17%.

Q: Which inhibition does the source give for COc1ccccc1/C=C/C(=O)NCc1ccccn1 here?
A: The inhibition was -4.28%.

Q: With COc1ccccc1/C=C/C(C)=O as the compound, how does the inhibition read?
A: Its inhibition is -0.82%.

Q: For CN(C(=O)Oc1cccc2cccnc12)c1ccccc1, which inhibition is on record?
A: Its inhibition is 1.95%.

Q: Which inhibition does the source give for CCCNS(=O)(=O)c1ccc(NC(=O)Cc2cccs2)cc1 here?
A: Its inhibition is 5.56%.

Q: With C/C=C/c1ccc(OCCCCOc2ccccc2C(C)=O)c(OC)c1 as the compound, how does the inhibition read?
A: Its inhibition is 6.35%.

Q: With Brc1cccc(OCCOCCn2ccnc2)c1 as the compound, how does the inhibition read?
A: The inhibition was 4.09%.

Q: Which inhibition does the source give for O=C(NCCN1CCc2ccccc2C1)C1CCN(S(=O)(=O)N2CCC3(CC2)OCCO3)CC1 here?
A: Its inhibition is -3%.

Q: Which inhibition does the source give for O=C(NCc1ccco1)c1ccccc1Br here?
A: The inhibition was -5.82%.

Q: Which inhibition does the source give for O=C(NCc1ccco1)c1ccccc1-c1ccccc1 here?
A: The inhibition was -5.77%.

Q: For O=c1ccnc(SCc2ccccc2Cl)[nH]1, which inhibition is on record?
A: Its inhibition is 3.49%.

Q: With CCc1ccc2c(c1)[C@]1(C(=O)N2)[C@@H]2C(=O)N(Cc3ccccc3)C(=O)[C@@H]2[C@@H]2CCCN21 as the compound, how does the inhibition read?
A: Its inhibition is 3.94%.

Q: For CC(C)c1cc(C(=O)N2CCCC(C(=O)c3ccc4ccccc4c3)C2)on1 (configuration not stated), which inhibition is on record?
A: Its inhibition is 5.22%.

Q: For CCc1cccc2c1NC(=O)[C@]21[C@@H]2C(=O)N(Cc3ccccc3)C(=O)[C@@H]2[C@@H]2CCCN21, which inhibition is on record?
A: The inhibition was -9.59%.

Q: For CN(C)c1ccccc1C(=O)N1CCCC(C(=O)c2ccc3ccccc3c2)C1 (configuration not stated), which inhibition is on record?
A: Its inhibition is -4.94%.

Q: Which inhibition does the source give for CCn1nc(C)cc1C(=O)N1CCCC(C(=O)c2ccc3ccccc3c2)C1 (configuration not stated) here?
A: The inhibition was 5.72%.

Q: With Cc1cccc2c1NC(=O)C21N2CCCC2C(C(=O)c2ccc3ccccc3c2)C12C(=O)Nc1ccccc12 (configuration not stated) as the compound, how does the inhibition read?
A: Its inhibition is 21.8%.

Q: Which inhibition does the source give for Nc1nc(N2CCN(C(=O)c3ccco3)CC2)nc2ccc(Br)cc12 here?
A: Its inhibition is 10.2%.

Q: With Nc1c(Cl)ncnc1N1CCCC1 as the compound, how does the inhibition read?
A: The inhibition was -5.84%.

Q: Which inhibition does the source give for CCCCOCCCNS(=O)(=O)c1ccccc1 here?
A: The inhibition was -3.58%.

Q: With Cc1cc(Nc2cccc([N+](=O)[O-])c2)c2cccc(C)c2n1 as the compound, how does the inhibition read?
A: Its inhibition is -6.77%.

Q: With Cc1ccccc1C(=O)NNC1CC(=O)N(c2ccc3c(c2)OCCO3)C1=O (configuration not stated) as the compound, how does the inhibition read?
A: Its inhibition is -10.4%.

Q: For O=C(COC(=O)c1ccc(O)cc1)Nc1cc(C(F)(F)F)ccc1Cl, which inhibition is on record?
A: Its inhibition is 0.39%.

Q: With CCS(=O)(=O)CCSc1nc2ccccc2o1 as the compound, how does the inhibition read?
A: The inhibition was 3.19%.

Q: With c1ccc2oc(CCc3nc4ccccc4o3)nc2c1 as the compound, how does the inhibition read?
A: The inhibition was 0.98%.

Q: For CCC(=O)c1ccc(OCCn2cnc3ccccc32)cc1, which inhibition is on record?
A: Its inhibition is 9.27%.

Q: For COc1cc(NC(=O)c2ccco2)c(OC)cc1NC(=O)c1cc(OC)c(OC)c(OC)c1, which inhibition is on record?
A: Its inhibition is 3.83%.

Q: Which inhibition does the source give for COc1ccc(NC(=O)c2ccco2)c(OC)c1 here?
A: Its inhibition is -9.54%.

Q: Which inhibition does the source give for Cc1ccc(-c2nnn(CC(=O)N(CC(=O)NC3CCCCC3)c3ccc(F)c(Cl)c3)n2)o1 here?
A: The inhibition was 1.56%.

Q: Which inhibition does the source give for O=C(Nc1ccccc1)N(Cc1ccc2c(c1)OCO2)Cc1nc2ccccc2c(=O)[nH]1 here?
A: The inhibition was 9.11%.

Q: Which inhibition does the source give for CCOC(=O)C1(CCc2ccccc2)CCN(Cc2nccn2CC)CC1 here?
A: The inhibition was 4.84%.

Q: For CCOC(=O)C1(CCc2ccccc2)CCN(Cc2ccc(O)cc2)CC1, which inhibition is on record?
A: Its inhibition is 1.73%.

Q: Which inhibition does the source give for Cn1cnnc1SCNC(=O)C(F)(F)F here?
A: The inhibition was -14.5%.

Q: For COc1ccccc1-c1coc2cc(OC(=O)N3CCOCC3)ccc2c1=O, which inhibition is on record?
A: The inhibition was 0.83%.

Q: With Cc1oc2cc(OCC(=O)O)ccc2c(=O)c1Oc1ccccc1 as the compound, how does the inhibition read?
A: The inhibition was -10.7%.

Q: With CCN(CC)C(=O)Oc1ccc2c(=O)c(-c3ccccc3)coc2c1 as the compound, how does the inhibition read?
A: The inhibition was 8.19%.

Q: With COc1ccccc1-c1coc2cc(OC(=O)/C=C/c3ccccc3)ccc2c1=O as the compound, how does the inhibition read?
A: Its inhibition is 12.4%.

Q: With CCOC(=O)c1oc2cc(OC(C)=O)ccc2c(=O)c1-c1ccc(OC)c(OC)c1 as the compound, how does the inhibition read?
A: Its inhibition is -4.14%.

Q: With CC(=O)Oc1ccc2c(=O)c(-c3ccccc3)coc2c1 as the compound, how does the inhibition read?
A: The inhibition was 71.2%.

Q: With CCOC(=O)c1oc2cc(OCC(N)=O)ccc2c(=O)c1-c1ccc(OC)c(OC)c1 as the compound, how does the inhibition read?
A: The inhibition was -2.49%.

Q: Which inhibition does the source give for Cc1oc2cc(OC(C)C(=O)O)ccc2c(=O)c1Oc1ccccc1 (configuration not stated) here?
A: The inhibition was -9.62%.
